# Experimental data from PubChem BioAssay (Tox21).
# Inconclusive results are not listed. Where a call stands in place of a potency, no number is given. The source made the active and inactive calls. The call rests on the fitted dose curve.
# Assay: qHTS assay to identify small molecule antagonists of the sonic hedgehog signaling (Shh) pathway (AID 1259369); further: nearly all actives have a fitted effect of over 45% in size
# Conditions: NIH/3T3 Gli1-Luc reporter, Shh antagonist, luminescence 24 h; series mostly up to 92.4 µM
# Excerpt: U.S. Tox21 Program National Center for Advancing Translational Sciences [NCATS] NIH Chemical Genomics Center [NCGC] U.S. Environmental Protection Agency [EPA] National Institutes of Environmental Health Sciences [NIEHS] National Toxicology Program [NTP] U.S. Food and Drug Administration [FDA] Tox21 Assay Overview: The sonic hedgehog (Shh) pathway is essential for normal embryonic development. Dysregulation of the Shh pathway can cause severe developmental defects in organs. Therefore chemicals that interfere with the pathway are potential developmental toxicants. A cell line designated 3T3Gli1-Luc (DMB/OARSA/CFSAN/FDA, Laurel, MD), a NIH/3T3 derived clone containing stably integrated Gli1-Luc reporter is used to detect chemical interference of the Shh pathway, by changes in the expression of the firefly Luc gene under the control of the Gli1 transcriptional response element. This cell line was used to screen Tox21 libraries for identifying and prioritizing the potential developmental toxicants that interfere Shh pathway. Conditioned medium-stimulated mode was used to screen for chemicals inhibiting Shh signaling.
# Tox21 Assay Protocol Summary: 3T3 Gli1-Luc cells were dispensed at 2,000 per well in 5uL of culture medium into white solid bottom 1536-well plates (Greiner Bio-One, Monroe, NC) using a Multidrop Combi (Thermo Scientific, Waltham, MA) dispenser. The assay plates were incubated at 37 C and 5% CO2 for 4hr, and then 23nL of compounds dissolved in DMSO and positive control were transferred using a Pintool station (Wako, San Diego, CA). The compound transfer was followed by the addition of 1ul conditioned medium or assay buffer using two separate tips of Flying Reagent Dispenser (FRD, Aurora Discovery, San Diego, CA). The assay plates were incubated at 37C and 5% CO2 for 24hr. For luciferase read, 4uL of Amplite Luciferase reporter gene assay reagent (AAT Bioquest, Inc. Sunnyvale, CA) was added to each well of the assay plates using FRD and incubated at room temperature for 30min. The luminescence signal was measured using a ViewLux plate reader (Perkin Elmer, Shelton, CT).
# Potency means the concentration at half of the fitted maximal effect.
Compound,Potency,"activity change, negative = inhibition"
CC(C)(C)C(=O)c1ccccc1,inactive,–
CC(N)C12CC3CC(CC(C3)C1)C2 (stereo not given),inactive,–
CC(C)CCCO,inactive,–
CCCCN1C=CN(C)C1,–,0.745% [at 19 µM] (inactive)
CN(C)CCCCCCN(C)C,inactive,–
CC(C)C(=O)OC(=O)C(C)C,inactive,–
Cc1ccc(C(=O)c2ccc(CC(=O)O)n2C)cc1,inactive,–
CN1[C@@H]2CC[C@H]1CC(OC(=O)C(O)c1ccccc1)C2 (stereo not given in full),inactive,–
CC(CC=O)CC(C)(C)C (stereo not given),inactive,–
CC(C#N)(CCC(=O)O)N=NC(C)(C#N)CCC(=O)O (stereo not given),inactive,–
CC(=O)OCC(=O)[C@@]1(O)[C@H](C)C[C@H]2[C@@H]3CCC4=CC(=O)C=C[C@]4(C)[C@@]3(F)[C@@H](O)C[C@@]21C,inactive,–
O=C(O)CCCC[P+](c1ccccc1)(c1ccccc1)c1ccccc1,inactive,–
O=C(O)CNC(=O)c1ccccc1,inactive,–
CCC(C)(CCCC(C)C)OC(C)=O (stereo not given),inactive,–
CC(C(=O)O)c1cccc(Oc2ccccc2)c1 (stereo not given),inactive,–
CCCCCC(=O)OCCc1ccccc1,inactive,–
NC(N)=NCCN1CCCCCCC1,–,18.5% [at 0.349 µM] (inactive)
Cc1ccccc1N=C(N)N=C(N)N,inactive,–
CC/C=C\CCOC(C)OCC (stereo not given),inactive,–
CC(C)(N)C#N,inactive,–

Compound,Potency,"activity change, negative = inhibition"
CN(C)C(=O)Oc1cccc([N+](C)(C)C)c1,inactive,–
CC(=O)c1ccc2ccccc2c1,inactive,–
CCC(=O)OCc1ccccc1,inactive,–
O=S(=O)(O)c1cc(O)c(O)c(S(=O)(=O)O)c1,inactive,–
CCOC(=O)COC(=O)c1ccccc1C(=O)OCC,inactive,–
CC(C)[C@H]1CC[C@@H](C)CC1=O,inactive,–
CCCOC(=O)CC,inactive,–
CCCC(C)C(=O)OCC (stereo not given),inactive,–
O=C(CO)[C@@H](O)[C@H](O)[C@H](O)CO,inactive,–
CCCCc1nc(Cl)c(CO)n1Cc1ccc(-c2ccccc2-c2nn[nH]n2)cc1,0.596 µM (active),–
CCN(Cc1ccccc1)c1ccccc1,48 µM (active),–
CCCCCCCCCC[N+](C)(C)[O-],inactive,–
CC(=O)Nc1ccc(OCC(O)CNC(C)C)cc1 (stereo not given),inactive,–
CCCCCCCC1CCCC1=O (stereo not given),inactive,–
COc1cccc(OC)c1C(=O)N[C@@H]1C(=O)N2[C@@H]1SC(C)(C)[C@@H]2C(=O)O,inactive,–
CCOC(=O)OC(C)OC1=C(C(=O)Nc2ccccn2)N(C)S(=O)(=O)c2ccccc21 (stereo not given),inactive,–
CC1=NS(=O)(=O)c2cc(Cl)ccc2N1,inactive,–
Cc1onc(-c2c(Cl)cccc2Cl)c1C(=O)Cl,inactive,–
CC(C)c1ccc2ncccc2c1,inactive,–
N[C@H](C(=O)O)[C@@H](O)c1ccc(O)c(O)c1,inactive,–
